Results: PubChem BioAssay AID431 (Sanford-Burnham Center for Chemical Genomics, 2006)
Hit rate of the full screen: of about 63,000 compounds, about 1,100 (1.7%) were called active. Many of the other results were omitted from the sample, so actives are more common in it than they were. Measured potencies and affinities stand elsewhere. Unmarked numbers belong to inactive results.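 The calls were made as follows: active = compounds whose percent cytotoxicity in the single-dose primary screen, scaled between solvent and toxic-drug controls, exceeds 50; inactive = the rest.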

Experiment: viability loss of HPDE-C7K cells – cell-based, fluorescence, HTS, primary screen (AID 431);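 also: 0% = DMSO solvent wells and 100% = doxorubicin-treated wells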
Conditions: HPDE-C7K KRASV12 cells, Alamar Blue viability, 48 h; at 10 µM; hits give high values

Structure (SMILES)	cytotoxicity
Cn1cc(/C=N/n2cnc3scc(-c4ccc(Cl)cc4)c3c2=O)c2ccccc21	77.5% (active)
O=C(Nc1ccc(S(=O)(=O)N2CCCc3ccccc32)cc1)C1CCCO1 (stereo not drawn)	12.3%
Cc1ccc(S(=O)(=O)NC(C)C(=O)NC2CCCCCC2)cc1 (stereo not drawn)	1%
Cc1cccc(C)c1N(CC(=O)Nc1cccc(N(C)S(C)(=O)=O)c1)S(C)(=O)=O	-7.3%
CC(=O)C1=C(O)C(=O)N(Cc2ccco2)C1c1ccc(F)cc1 (stereo not drawn)	8.7%
Cc1ccc(S(=O)(=O)N2CCN(S(=O)(=O)N3CCCCC3)CC2)c(C)c1	6.6%
C=CCn1c(SCCN2CCOCC2)nc2c1c(=O)[nH]c(=O)n2C	-10.8%
O=c1c2ccccc2nc(SCc2cc(F)cc3c2OCOC3)n1Cc1ccco1	-5.3%
CN(C)c1ccc(-c2nn3c(-c4ccncc4)nnc3s2)cc1	-7.6%
Oc1ccc2oc3c(c2c1/C=N/n1cnnc1)CCCC3	-21.1%
CC1CN(S(=O)(=O)c2ccc(NC(=O)c3ccco3)cc2)CC(C)O1 (stereo not drawn)	-0.1%
CCOC(=O)c1c(C)oc2c1c(C=NC1CCS(=O)(=O)C1)c(O)c1ccccc12 (stereo not drawn)	23.8%
CCn1cc(C(=O)NCc2ccccn2)c(=O)c2cc(F)c(N3CCN(C)CC3)cc21	2.1%
N#Cc1cc(Oc2cccc3cccnc23)c(-n2nnc3ccccc32)cc1C#N	74.9% (active)
O=C(NCc1ccccc1Cl)C1CCN(S(=O)(=O)N2CCCCC2)CC1	-3.6%
O=C(NC1CCCc2ccccc21)C1CCN(S(=O)(=O)c2cnc[nH]2)CC1 (stereo not drawn)	-2.5%
COCCn1c(C)cc(C(=O)CSc2nnc(-c3cccnc3)n2-c2ccccc2F)c1C	-8%
Cn1c(=O)c2c(nc(CN3CCN(C(=O)c4ccco4)CC3)n2CCc2ccccc2)n(C)c1=O	-4.3%
CCOC(=O)CC(=O)CSc1nc(N)c(C#N)c(-c2ccc(Cl)cc2)c1C#N	68.4% (active)
COCCn1c(-c2ccc(Cl)cc2)cnc1SCC(=O)NCc1cccs1	-6.5%
O=C(NCC1(N2CCOCC2)CCCCC1)c1ccc(Cl)c(S(=O)(=O)NCc2ccco2)c1	-5.8%
OC(CNCc1ccco1)Cn1c2ccccc2c2ccccc21 (stereo not drawn)	40.9%
CCOC(=O)N1CCN(C(=O)CCS(=O)(=O)c2ccc(Br)s2)CC1	-3.8%
CC(=O)N1CC=C2C(C#N)=C(N)C(C#N)(C#N)[C@H](c3ccoc3)[C@H]2C1	13.2%
c1ccc(-c2nnc(-c3ccccn3)nn2)nc1	8.9%
CCOc1ccccc1Nc1ccc(C(=O)O)cc1NC(C)=O	0.6%
CC(C)CCNC(=O)CN(C(=O)CCC(=O)Nc1ccccn1)c1ccc2c(c1)OCO2	-9.3%
COC(=O)c1ccc(C2C(C#N)=C(N)Oc3cc(C)n(C)c(=O)c32)cc1 (stereo not drawn)	-10.1%
